Experimental data from PubChem BioAssay AID1159580 (chemical genetic matrix, 2015).
“And” between values parts separate entries of the source, which are not always exact repeats. Equal entries are not always repeated. Hit rate of the full screen: of about 5,500 compounds, about 2,000 (36%) were called active. Inconclusive results (about 18%) are left out. No stated cut-off is given here; in the data, active means normalized growth mostly below about 0.91 (no sharp cut-off); inconclusive means no clear call, values can overlap the other calls; inactive means mostly above about 0.92. Some of the results follow.

Assay: chemical genetic growth profiling, strain panel (AID 1159580);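 further: tested at 20 µM; growth read once vehicle control cultures reached saturation at 30 °C; 1 = growth at the plate median or of vehicle wells; lower values mean less growth of the strain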
Settings: S. cerevisiae deletion strains, growth OD
[1] = locus YPL241C, strain CIN2, active compounds read low

Measured: normalized growth

CCN1CCc2nc(N)oc2CC1
inactive: locus YAL013W, strain DEP1, active compounds read low 1.03 | locus YAL040C, strain CLN3, active compounds read low 0.981 | locus YCL061C, strain MRC1 (second series), active compounds read low 1 | locus YDR363W, strain ESC2, active compounds read low 1.03 | locus YER002W, strain NOP16, active compounds read low 0.993 | locus YMR263W, strain SAP30, active compounds read low 1 | locus YNL175C, strain NOP13, active compounds read low 1.01 | locus YNL197C, strain WHI3, active compounds read low 1.02 | locus YNL224C, strain SQS1, active compounds read low 0.995 | locus YOR083W, strain WHI5 (second series), active compounds read low 0.999 | [1] 0.998

O=C1O[C@H](C(O)CO)C(O)=C1O (stereo not given in full)
inactive: locus YAL021C, strain ccr4, active compounds read low 0.975 | locus YAL026C, strain drs2, active compounds read low 0.974 | locus YAL030W, strain snc1, active compounds read low 0.988 | locus YBL061C, strain skt5, active compounds read low 0.984 | locus YBR009C, strain hhf1, active compounds read low 0.992 | locus YBR021W, strain FUR4, active compounds read low 0.976 | locus YBR023C, strain chs3, active compounds read low 0.978 | locus YBR171W, strain sec66, active compounds read low 0.983 | locus YBR229C, strain ROT2, active compounds read low 0.991 | locus YBR231C, strain swc5, active compounds read low 1.01 | locus YBR279W, strain paf1, active compounds read low 0.986 | locus YCL011C, strain gbp2, active compounds read low 0.989 | locus YCL016C, strain dcc1, active compounds read low 0.986 | locus YCL029C, strain bik1, active compounds read low 0.96 | locus YCL061C, strain MRC1, active compounds read low 0.975 | locus YCL069W, strain vba3, active compounds read low 0.997 | locus YCR088W, strain abp1, active compounds read low 0.985 | locus YDL005C, strain med2, active compounds read low 0.983 | locus YDL035C, strain GPR1, active compounds read low 1.03 | locus YDL040C, strain nat1, active compounds read low 0.987 | locus YDL074C, strain BRE1, active compounds read low 0.997 | locus YDL101C, strain DUN1, active compounds read low 0.993 | locus YDL185W, strain tfp1, active compounds read low 0.973 | locus YDL192W, strain arf1, active compounds read low 0.977 | locus YDR001C, strain nth1, active compounds read low 0.99 | locus YDR069C, strain doa4, active compounds read low 0.991 | locus YDR101C, strain arx1, active compounds read low 0.954 | locus YDR137W, strain rgp1, active compounds read low 0.971 | locus YDR159W, strain sac3, active compounds read low 0.984 | locus YDR162C, strain NBP2, active compounds read low 1.01 | locus YDR195W, strain ref2 0.991 | locus YDR297W, strain sur2, active compounds read low 0.992 | locus YDR318W, strain mcm21, active compounds read low 1 | locus YDR334W, strain swr1, active compounds read low 0.979 | locus YDR335W, strain msn5, active compounds read low 0.993 | locus YDR388W, active compounds read low 0.977 | locus YDR392W, strain spt3, active compounds read low 0.916 | locus YDR502C, strain sam2, active compounds read low 0.996 | locus YEL003W, strain gim4, active compounds read low 1 | locus YEL037C, strain rad23, active compounds read low 0.988 | locus YEL061C, strain CIN8 (second series), active compounds read low 0.989 | locus YEL061C, strain CIN8, active compounds read low 1.02 | locus YER015W, strain faa2, active compounds read low 0.971 | locus YER016W, strain bim1, active compounds read low 0.997 | locus YER110C, active compounds read low 0.974 | locus YER111C, strain swi4, active compounds read low 0.983 | locus YER155C, strain BEM2 (second series), active compounds read low 0.992 | locus YER155C, strain BEM2, active compounds read low 0.976 | locus YER167W, strain BCK2, active compounds read low 1 | locus YFR010W, strain ubp6, active compounds read low 0.975 | locus YGL078C, strain dbp3, active compounds read low 0.964 | locus YGL086W, strain mad1, active compounds read low 0.957 | locus YGL167C, strain pmr1, active compounds read low 0.984 | locus YGL173C, strain kem1, active compounds read low 0.982 | locus YGL227W, strain vid30, active compounds read low 0.992 | locus YGL240W, strain doc1, active compounds read low 0.986 | locus YGL248W, strain PDE1, active compounds read low 0.997 | locus YGL253W, strain hxk2, active compounds read low 0.992 | locus YGR135W, strain pre9, active compounds read low 1.01 | locus YGR229C, strain SMI1, active compounds read low 1.01 | locus YGR252W, strain gcn5, active compounds read low 1.06 | locus YHR013C, strain ard1, active compounds read low 0.957 | locus YHR027C, strain rpn1, active compounds read low 1.01 | locus YHR030C, strain SLT2, active compounds read low 0.991 and 0.989 | locus YHR079C, strain IRE1 (second series), active compounds read low 0.984 | locus YHR079C, strain IRE1, active compounds read low 1 | locus YHR094C, strain hxt1, active compounds read low 0.976 | locus YHR129C, strain ARP1, active compounds read low 1 | locus YHR142W, strain chs7, active compounds read low 0.979 | locus YHR200W, strain rpn10, active compounds read low 0.982 | locus YIL066C, strain RNR3, active compounds read low 0.987 | locus YIL073C, strain SPO22, active compounds read low 0.997 | locus YIL125W, strain kgd1, active compounds read low 0.967 | locus YIR030C, strain dcg1, active compounds read low 0.978 | locus YJL092W, strain hpr5, active compounds read low 0.988 | locus YJL095W, strain BCK1 (second series), active compounds read low 0.991 | locus YJL095W, strain BCK1, active compounds read low 1.02 and 0.983 | locus YJL115W, strain asf1, active compounds read low 0.987 | locus YJL129C, strain trk1, active compounds read low 0.992 | locus YJL134W, strain LCB3, active compounds read low 0.987 | locus YJL154C, strain vps35, active compounds read low 1 | locus YJL164C, strain tpk1, active compounds read low 0.969 | locus YJL166W, strain qcr8, active compounds read low 0.97 | locus YJL168C, strain set2, active compounds read low 0.979 | locus YJL187C, strain SWE1 (second series), active compounds read low 0.999 | locus YJL187C, strain SWE1, active compounds read low 0.986 | locus YJR043C, strain POL32, active compounds read low 0.999 | locus YJR066W, strain TOR1, active compounds read low 0.943 | locus YKL009W, strain mrt4, active compounds read low 1.01 | locus YKL068W, active compounds read low 0.992 | locus YKL085W, strain MDH1 (second series), active compounds read low 0.992 | locus YKL085W, strain MDH1, active compounds read low 0.992 | locus YKL160W, strain elf1, active compounds read low 0.971 | locus YKR001C, strain vps1, active compounds read low 0.949 | locus YKR026C, strain gcn3, active compounds read low 0.99 | locus YKR091W, strain srl3, active compounds read low 0.986 | locus YLL001W, strain dnm1, active compounds read low 0.987 | locus YLL026W, active compounds read low 0.998 | locus YLL041C, strain sdh2, active compounds read low 0.988 | locus YLR027C, strain aat2, active compounds read low 0.99 | locus YLR039C, strain RIC1, active compounds read low 1.03 | locus YLR058C, strain SHM2, active compounds read low 1.01 | locus YLR102C, strain apc9, active compounds read low 0.98 | locus YLR113W, strain HOG1, active compounds read low 0.974 | locus YLR221C, strain rsa3, active compounds read low 0.975 | locus YLR258W, strain gsy2, active compounds read low 0.99 | locus YLR262C, strain YPT6 (second series), active compounds read low 0.952 | locus YLR262C, strain YPT6, active compounds read low 1.04 | locus YLR268W, strain sec22, active compounds read low 0.933 | locus YLR320W, strain mms22, active compounds read low 0.975 | locus YLR330W, strain CHS5, active compounds read low 0.99 | locus YLR342W, strain FKS1 (second series), active compounds read low 0.989 | locus YLR342W, strain FKS1, active compounds read low 0.98 | locus YLR357W, strain rsc2, active compounds read low 0.952 | locus YLR370C, strain arc18, active compounds read low 0.986 | locus YLR371W, strain rom2, active compounds read low 0.959 | locus YLR384C, strain iki3, active compounds read low 0.971 | locus YLR418C, strain cdc73, active compounds read low 1.02 | locus YML016C, strain PPZ1, active compounds read low 0.958 | locus YML032C, strain rad52, active compounds read low 1.02 | locus YML120C, strain ndi1, active compounds read low 0.978 | locus YML124C, strain tub3, active compounds read low 0.972 | locus YMR058W, strain fet3, active compounds read low 0.99 | locus YMR078C, strain ctf18, active compounds read low 0.961 | locus YMR125W, strain sto1, active compounds read low 0.979 | locus YMR129W, active compounds read low 0.996 | locus YMR205C, strain PFK2, active compounds read low 0.963 | locus YMR223W, strain ubp8, active compounds read low 0.982 | locus YMR231W, strain pep5, active compounds read low 0.986 | locus YMR307W, strain GAS1, active compounds read low 1.01 | locus YNL067W, strain RPL9B, active compounds read low 1 | locus YNL071W, strain lat1, active compounds read low 0.986 | locus YNL128W, strain TEP1, active compounds read low 0.988 | locus YNL183C, strain NPR1, active compounds read low 0.932 | locus YNL209W, strain ssb2, active compounds read low 0.998 | locus YNL233W, strain BNI4, active compounds read low 0.993 | locus YNL248C, strain rpa49, active compounds read low 0.983 | locus YNL250W, strain rad50, active compounds read low 0.962 | locus YNL271C, strain bni1, active compounds read low 0.966 | locus YNL298W, strain CLA4, active compounds read low 0.979 | locus YNL307C, strain MCK1, active compounds read low 0.965 | locus YNL322C, strain KRE1 (second series), active compounds read low 0.984 | locus YNL322C, strain KRE1, active compounds read low 0.995 | locus YNR049C, strain mso1, active compounds read low 0.986 | locus YNR052C, strain pop2, active compounds read low 0.985 | locus YOL006C, strain TOP1, active compounds read low 0.979 | locus YOL012C, strain htz1 1.07 | locus YOL147C, strain pex11, active compounds read low 0.982 | locus YOR001W, strain rrp6, active compounds read low 0.989 | locus YOR061W, strain CKA2, active compounds read low 0.992 | locus YOR069W, strain VPS5, active compounds read low 0.991 | locus YOR070C, strain gyp1, active compounds read low 0.989 | locus YOR080W, strain dia2, active compounds read low 0.981 | locus YOR083W, strain WHI5, active compounds read low 0.973 | locus YOR106W, strain vam3, active compounds read low 0.962 | locus YOR136W, strain idh2, active compounds read low 0.96 | locus YOR144C, strain elg1, active compounds read low 0.974 | locus YOR184W, strain ser1, active compounds read low 0.991 | locus YOR231W, strain MKK1, active compounds read low 0.965 | locus YOR265W, strain rbl2, active compounds read low 0.984 | locus YOR270C, strain vph1, active compounds read low 0.987 | locus YOR290C, strain snf2, active compounds read low 0.953 | locus YOR316C, strain cot1, active compounds read low 0.976 | locus YPL051W, strain arl3, active compounds read low 0.977 | locus YPL078C, strain atp4, active compounds read low 0.979 | locus YPL106C, strain sse1, active compounds read low 0.93 | locus YPL240C, strain hsp82, active compounds read low 0.995 | [1] 0.993 | locus YPL256C, strain CLN2, active compounds read low 1 | locus YPR119W, strain clb2, active compounds read low 0.976 | locus YPR141C, strain kar3, active compounds read low 0.973 | locus YPR163C, strain tif3, active compounds read low 0.975 | locus YPR167C, strain met16, active compounds read low 0.998 | strain wtn01, active compounds read low 0.932
